# Values joined by “and” are separate entries in the source; they are usually repeats but may differ in a detail not shown here. Identical values can stand only once. Results filed as inconclusive are left out. Where a call stands in place of a potency, no number is given. A number with no mark means an inactive call. Active and inactive are the calls of the source. Calls follow the shape of the dose curve; as a rule, active = well fitted curve in the direction sought with a large enough effect in the repeat runs; inconclusive = weak or mixed curves; inactive = no such curve, though single readings can be large; an effect the other way counts as inactive or inconclusive.
# Key:
# [1] = A CellTox Green Cytotoxicity Assay to monitor cytotoxicity in HEK293 cells - 40 hour (AID 1224871); also: nearly all actives have a fitted effect of over 45% in size; also: potency is read from the fitted curve at half-maximal effect
# In short: (§1)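 Seeding of HEK293 cells together with cytotoxicity dye preceded a 5 h incubation at 37 C/5% CO2. Test compounds in DMSO were then added and fluorescence monitored across 40 h.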
# [2] = qHTS RealTime-Glo MT Cell Viability Assay in HepG2 cells - 8 hour (AID 1224873); also: nearly all actives have a fitted effect of over 55% in size
# In short: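 HepG2 cells mixed with RealTime-Glo MT reagents (NanoLuc plus cell-permeant prosubstrate) were seeded at 600 cells/well, incubated 5 h at 37 C/5% CO2, then pinned with compounds in DMSO; nonlytic luminescence tracked viability during 40 h treatment.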
# [3] = qHTS RealTime-Glo MT Cell Viability Assay in HEK293 cells - 40 hour (AID 1224874); conditions: RealTime-Glo luminescence; max response: active compounds read low; also: nearly all actives have a fitted effect of over 50% in size; also: potency is read from the fitted curve at half-maximal effect
# In short: (§2)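 Tox21 screen in HEK293 using RealTime-Glo MT chemistry, with cells and reagent co-dispensed. Luminescence proportional to viable cell number was captured at intervals during 40 h compound exposure at 37 C.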
# [4] = A CellTox Green Cytotoxicity Assay to monitor cytotoxicity in HEK293 cells - 24 hour (AID 1224875); also: nearly all actives have a fitted effect of over 45% in size; also: potency is read from the fitted curve at half-maximal effect; as to activity change: series mostly up to about 77 µM
# In short: as §1
# [5] = qHTS RealTime-Glo MT Cell Viability Assay in HepG2 cells - 32 hour (AID 1224877); also: nearly all actives have a fitted effect of over 55% in size; also: potency is read from the fitted curve at half-maximal effect
# In short: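 qHTS, HepG2, 600 cells/well, RealTime-Glo (NanoLuc + prosubstrate) added with cells; 5 h preincubation; DMSO compound addition; 37 C; luminescence at 0/8/16/24/32/40 h.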
# [6] = A CellTox Green Cytotoxicity Assay to monitor cytotoxicity in HepG2 cells - 24 hour (AID 1224878); also: nearly all actives have a fitted effect of over 45% in size; also: potency is read from the fitted curve at half-maximal effect
# In short: (§3)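 Nonlytic assay: viable cells exclude the dye, so fluorescence scales with cell death. HepG2 at 600 cells/well, compounds added after 5 h, signal read across 40 h.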
# [7] = A CellTox Green Cytotoxicity Assay to monitor cytotoxicity in HepG2 cells - 40 hour (AID 1224879); also: nearly all actives have a fitted effect of over 40% in size; also: potency is read from the fitted curve at half-maximal effect
# In short: as §3
# [8] = qHTS RealTime-Glo MT Cell Viability Assay in HEK293 cells - 0 hour (AID 1224880); also: nearly all actives have a fitted effect of over 45% in size; also: potency is read from the fitted curve at half-maximal effect; as to activity change, negative = cytotoxicity: top concentration of the series differs between compounds
# In short: as §2
# [9] = qHTS RealTime-Glo MT Cell Viability Assay in HEK293 cells - 16 hour (AID 1224872); also: nearly all actives have a fitted effect of over 50% in size; also: potency is read from the fitted curve at half-maximal effect; as to activity change, negative = cytotoxicity: top concentration of the series differs between compounds
# In short: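 Assay medium contained NanoLuc luciferase plus cell-permeant prosubstrate, added with HEK293 cells at 600 cells/well. After 5 h at 37 C/5% CO2 compounds were added; plates stayed at 37 C for 40 h with serial luminescence reads.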
# [10] = A CellTox Green Cytotoxicity Assay to monitor cytotoxicity in HepG2 cells - 16 hour (AID 1224876); also: nearly all actives have a fitted effect of over 45% in size
# In short: as §3
Structure (SMILES),Potency [1],Potency [2],max response [3],Potency [4],Potency [5],Potency [6],Potency [7],Potency [8],Potency [9],Potency [10],cytotoxicity increase [1],"viability change, negative = cytotoxic [2]",activity change [4],cytotoxicity increase [10],"activity change, negative = cytotoxicity [8]",Potency [3]
O=C(O)Cc1ccc2c(c1)C(=O)c1ccccc1CO2,inactive,inactive,1.5%,inactive,inactive,inactive,inactive,inactive,,,,,,,,
CC(=O)[C@H]1CC[C@H]2[C@@H]3CCC4=CC(=O)CC[C@]4(C)[C@H]3CC[C@]12C,24.4 µM (active) and 34.7 µM (active),,,,inactive,inactive,54.6 µM (active) and 43.6 µM (active),15.4 µM (active) and 19.5 µM (active),15.4 µM (active) and 19.5 µM (active),inactive,,,,,,
[Cl][Pt-2]([Cl])([Cl])[Cl],inactive,inactive,,inactive,inactive,inactive,inactive,inactive,,inactive,,,,,,
CN(C)CCN1CCN(c2cccc(Cl)c2)C1=O,inactive,inactive,,inactive,inactive,inactive,inactive,inactive,,inactive,,,,,,
O=C(/C=C/c1ccc(O)c(O)c1)O[C@@H](C(=O)O)[C@@H](OC(=O)/C=C/c1ccc(O)c(O)c1)C(=O)O,inactive,inactive,1.33%,inactive,inactive,inactive,inactive,inactive,,inactive,,,,,,
C#C[C@]1(O)CC[C@H]2[C@@H]3[C@H](C)CC4=C(CCC(=O)C4)[C@H]3CC[C@@]21C,inactive,inactive,,inactive,inactive,inactive,inactive,inactive,,inactive,,,,,,
COc1cc2nc(N3CCN(C(=O)c4ccco4)CC3)nc(N)c2cc1OC,,,-18.8%,,,7.37 µM (active),10.4 µM (active),,,,63.2% [at 15.8 µM],-0.626% [at 15.8 µM],"21% [at 15.8 µM, active compounds read high]",29.2% [at 15.8 µM],4.25% [at 15.8 µM],
Cc1c2ccccc2c(C)c2c1ccc1ccccc12,43.6 µM (active),inactive,,49 µM (active),inactive,inactive,inactive,inactive,,inactive,,,,,,43.2 µM (active) and 34.7 µM (active)
COc1ccc2c(c1)c(CC(=O)OC/C=C(\C)CC/C=C(\C)CCC=C(C)C)c(C)n2C(=O)c1ccc(Cl)cc1,inactive,,,inactive,inactive,inactive,inactive,inactive,inactive,inactive,,,,,,
O=C(O)Cc1ccccc1Nc1c(Cl)cccc1Cl,inactive,inactive,15.1% and 6.54%,inactive,inactive,inactive,inactive,inactive,,inactive,,,,,,
C=Cc1ccccc1C=C,inactive,inactive,16.3%,inactive,inactive,inactive,,inactive,,inactive,,,,,,
COc1ccc(-c2coc3cc(O)ccc3c2=O)cc1,inactive,inactive,-10.2%,inactive,inactive,inactive,inactive,inactive,,inactive,,,,,,
COCCOc1cc2cc(C(=O)NC3CCN(C(C)C)CC3)n(CC(=O)Nc3ccc(Cl)cn3)c2cn1,inactive,inactive,,inactive,inactive,inactive,inactive,,,inactive,,,,,,
c1ccc(SSc2ccccc2)cc1,inactive,inactive,-15.4%,inactive,inactive,inactive,inactive,,,inactive,,,,,,
Oc1ccccc1O,inactive,inactive,,inactive,inactive,inactive,inactive,inactive,,inactive,,,,,,35.1 µM (active) and 24.5 µM (active)
CC(=O)OCC=C(C)C,inactive,inactive,-1.54%,inactive,inactive,,,inactive,,,,,,,,
CCC(CC)C(C)CCOC(C)=O (stereo unspecified),inactive,inactive,20.3%,inactive,inactive,inactive,inactive,,,,,,,,,
CC(C(=O)O)c1ccc2c(c1)[nH]c1ccc(Cl)cc12 (stereo unspecified),inactive,inactive,1.73%,inactive,inactive,inactive,inactive,,,inactive,,,,,,
Cc1c(N)cccc1C(F)(F)F,inactive,inactive,-0.691%,inactive,inactive,inactive,inactive,inactive,,,,,,,,
CC(=O)CC(=O)Nc1ccc(S(=O)(=O)O)cc1,inactive,inactive,0.915%,inactive,inactive,inactive,inactive,inactive,,inactive,,,,,,
O=c1[nH]c2ccccc2n1CCCN1CCN(C(c2ccccc2)c2ccccc2)CC1,inactive,,,inactive,26.8 µM (active),23.9 µM (active),23.9 µM (active),inactive,10.7 µM (active),,,,,,,
CC(C)NC[C@@H](O)COc1ccc(CC(N)=O)cc1,inactive,inactive,-0.295%,inactive,inactive,inactive,inactive,inactive,,,,,,,,
